Sampled rows, rich in hits. Any-hit rate of the full collection: about 2%.
Mcl1-Noxa inh – Mcl-1/Noxa interaction inhibition; TR-FRET Mcl-1/Noxa peptide binding, 2 h; inhibition, % at 21.7 µM; 220,000 tested, 1.5% active;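 active means compounds that cut the protein-peptide binding signal by more than 50% relative to plate controls in a single-dose test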;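 further: His-tagged Mcl-1 with rhodamine Noxa BH3 peptide and terbium anti-His antibody; 0% = Mcl-1 plus Noxa peptide wells and 100% = peptide-only wells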
Target sequence (Q07820 whole entry, looked up): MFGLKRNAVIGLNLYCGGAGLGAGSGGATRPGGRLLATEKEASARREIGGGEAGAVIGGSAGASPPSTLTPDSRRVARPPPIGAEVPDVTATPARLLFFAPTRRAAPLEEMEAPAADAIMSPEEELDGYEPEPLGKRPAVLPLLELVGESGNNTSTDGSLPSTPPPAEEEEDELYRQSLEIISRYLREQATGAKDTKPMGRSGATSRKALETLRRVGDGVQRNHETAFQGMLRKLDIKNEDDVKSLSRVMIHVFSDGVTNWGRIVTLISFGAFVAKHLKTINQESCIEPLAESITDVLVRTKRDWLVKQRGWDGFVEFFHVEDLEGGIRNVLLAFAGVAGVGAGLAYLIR
Bim-Mcl-1 – inhibitors of Bim-Mcl-1 interaction, human | inhibition, % at 10 µM | 190,000 tested, 0.1% active | AID 1009 | Bead-based flow cytometry, Bim peptide-Mcl-1 binding; in the data active means inhibition above about 40%;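 further: 0% = no compound tracer wells and 100% = peptide blocker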
Mcl1-Bid inh – disrupts binding of human Mcl-1 to Bid peptide; Q07820; TR-FRET Mcl-1/Bid-Dy647 peptide binding, 1536-well; inhibition, % at 21.7 µM; 220,000 tested, 0.97% active;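 active means compounds that cut the binding signal by more than half at the single screening dose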;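 further: His-tagged Mcl-1 with europium anti-His antibody binding Bid BH3 peptide; 0% = Mcl-1 plus peptide wells and 100% = peptide-only wells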
MCL1 BIM primary – inhibitors of human MCL1 binding to BIM-BH3 peptide | inhibition, % at 10.9 µM | 320,000 tested, 0.68% active | AID 2057 | GST-MCL1 / FITC-Bim-BH3 fluorescence polarization;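 active means inhibition above the mean inhibition of all tested compounds plus 3 SD, set per campaign, cut at about 40% in these data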;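 further: 0% = DMSO wells and 100% = unlabeled Bim-BH3 peptide control; higher means more loss of mP so more displacement of Bim peptide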
* = called active by the depositor.

CCc1c(C)c(C#N)c2nc3ccccc3n2c1NCCOC was read as MCL1 BIM primary -3.
Screening CC(/C=N\Nc1nnc2c(n1)[nH]c1c(C)cccc12)=C\c1ccco1 returned Mcl1-Noxa inh 87*, Bim-Mcl-1 0, Mcl1-Bid inh 78* and MCL1 BIM primary 9.
Cc1ccc(-n2[nH]c(C)c(C=Nc3ccc4[nH]c(=O)[nH]c4c3)c2=O)cc1 was read as Mcl1-Noxa inh 62*, Bim-Mcl-1 2, Mcl1-Bid inh 10 and MCL1 BIM primary 28.
`Clc1ccccc1CN1CCSCC1` gave MCL1 BIM primary 14.
For Cc1cc(SCC(=O)N/N=C/c2ccc(O)c(O)c2)c(C)cc1Br the results were Mcl1-Noxa inh 61*, Bim-Mcl-1 1, Mcl1-Bid inh 23 and MCL1 BIM primary 29.
Screening CN1C(=O)/C(=C/c2ccccc2OCc2ccccc2)NC1=S returned Mcl1-Noxa inh 5, Bim-Mcl-1 -1, Mcl1-Bid inh -11 and MCL1 BIM primary 5.
`O=C(O)c1cccc(N/N=C/C2=C(Cl)c3cc(Cl)ccc3SC2)c1` gave Mcl1-Noxa inh 103*, Bim-Mcl-1 4 and Mcl1-Bid inh 89*.
Screening O=C(Nc1nccs1)c1cc(-c2ccccc2)nc2ccccc12 returned Mcl1-Noxa inh 20, Bim-Mcl-1 -9, Mcl1-Bid inh 18 and MCL1 BIM primary -4.
CCN(CC(=O)NCCCN1CCOCC1)S(=O)(=O)c1ccc(F)cc1 was read as MCL1 BIM primary 10.
`COc1ccc2[nH]c(CN3CCC(n4nccc4NC(=O)C4CC4)CC3)c(C)c2c1` gave MCL1 BIM primary 9.
O=C(Nc1ccc(N2CCOCC2)cc1)c1ccc2nc(-c3ccco3)c(-c3ccco3)nc2c1 was read as Mcl1-Noxa inh 33, Bim-Mcl-1 1, Mcl1-Bid inh -12 and MCL1 BIM primary 4.
For Cc1ccc(Nc2nnc(SCC(=O)NCc3ccco3)s2)cc1 the results were Mcl1-Noxa inh 53*, Bim-Mcl-1 -3 and Mcl1-Bid inh -73.
Screening Cc1ccc(Nc2c([N+](=O)[O-])c(=O)oc3ccccc23)cc1 returned Mcl1-Noxa inh 12, Bim-Mcl-1 -1, Mcl1-Bid inh 3 and MCL1 BIM primary -2.
For CCN(CC)CCNC(=O)c1ccc(NC(=O)c2ccccc2-c2ccc(C(F)(F)F)cc2)cc1 the results were MCL1 BIM primary -4.
For O=C(O)COc1ccc(/C=N/NC(=O)c2ccc(-c3csc(Nc4ccc(Cl)cc4)n3)cc2)cc1 the results were Mcl1-Noxa inh 88* and Mcl1-Bid inh 95*.
Screening COc1ccc(C(C)(C)NC(=O)C2CCC(=O)N(C3CCCC3)C2)cc1OC (stereo unspecified) returned MCL1 BIM primary -8.
CNC(=O)NC1CCCc2ccccc21 (stereo unspecified) was read as Mcl1-Noxa inh 92*, Bim-Mcl-1 -2, Mcl1-Bid inh 3 and MCL1 BIM primary -4.
O=C(CSc1nncn1-c1ccccc1)Nc1cc(F)ccc1F was read as MCL1 BIM primary -2.
Screening CN(C(=O)NC1CCCCC1)c1ccccc1 returned Mcl1-Noxa inh -7, Bim-Mcl-1 51*, Mcl1-Bid inh -25 and MCL1 BIM primary 2.
Screening CC(=O)C1=C(C)N(Cc2ccccc2)C(=O)N[C@H]1CCc1ccccc1 returned Mcl1-Noxa inh -3, Bim-Mcl-1 1, Mcl1-Bid inh 8 and MCL1 BIM primary 0.
Screening O=C(N=C1SC2CS(=O)(=O)CC2N1c1ccc(F)c(Cl)c1)C1CCCO1 (stereo unspecified) returned MCL1 BIM primary 5.
For CCOC(=O)c1c(C)oc2c1c1c(c3ccccc32)OCN(Cc2cccnc2)C1 the results were Mcl1-Noxa inh 71*, Bim-Mcl-1 1 and Mcl1-Bid inh 9.
O=C(Nc1cccc(F)c1)C1CCCN1C(=O)OCc1ccccc1 (stereo unspecified) was read as MCL1 BIM primary -4.
Nc1nc(F)cc(NCc2ccccc2)n1 was read as Mcl1-Noxa inh -16, Bim-Mcl-1 -1, Mcl1-Bid inh -28 and MCL1 BIM primary -3.
`CC(NC(=O)C1CC1)C(c1cccs1)N1CCN(c2ccccc2)CC1` (stereo unspecified) gave Mcl1-Noxa inh 23, Bim-Mcl-1 -4, Mcl1-Bid inh -16 and MCL1 BIM primary 8.
`Cc1ccc(-n2c(O)c(C=Nc3ccccc3-c3n[nH]c(=S)[nH]c3=O)c3ccccc3c2=O)cc1C` gave Mcl1-Noxa inh 101*, Bim-Mcl-1 -3 and Mcl1-Bid inh -94.
For Cc1nn(-c2ccccc2)c(Cl)c1CN(C(=O)CCl)c1cccc2ccccc12 the results were Mcl1-Noxa inh 10, Bim-Mcl-1 -4, Mcl1-Bid inh -2 and MCL1 BIM primary -11.
